An excerpt weighted towards active compounds, which were near 2.7% of everything screened.
IDE cell activ: IDE (human) activation, cell-based | 340,000 compounds, 0.073% hits | AID 493087 | HEK cells, FAbeta-B cleavage, fluorescence polarization; 0% vehicle, 100% cell-free pure enzyme wells | activation, % at 5.96 µM;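 active means activation above the mean of all tested compounds plus 3 SD, set per screening campaign, cut at about 17% in these data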
CHT PAM: allosteric activators of human choline transporter CHT; 310,000 compounds, 0.49% hits; AID 488977; CHT-expressing cells, membrane potential dye, choline EC20; active compounds read high; LV-AA mutant CHT in HEK293 cells; B-score at 10 µM;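 active means initial fluorescence not abnormally high and integrated response B-score, plate-corrected, over 3 SD above library mean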
Target sequence (Q9GZV3 whole entry, looked up): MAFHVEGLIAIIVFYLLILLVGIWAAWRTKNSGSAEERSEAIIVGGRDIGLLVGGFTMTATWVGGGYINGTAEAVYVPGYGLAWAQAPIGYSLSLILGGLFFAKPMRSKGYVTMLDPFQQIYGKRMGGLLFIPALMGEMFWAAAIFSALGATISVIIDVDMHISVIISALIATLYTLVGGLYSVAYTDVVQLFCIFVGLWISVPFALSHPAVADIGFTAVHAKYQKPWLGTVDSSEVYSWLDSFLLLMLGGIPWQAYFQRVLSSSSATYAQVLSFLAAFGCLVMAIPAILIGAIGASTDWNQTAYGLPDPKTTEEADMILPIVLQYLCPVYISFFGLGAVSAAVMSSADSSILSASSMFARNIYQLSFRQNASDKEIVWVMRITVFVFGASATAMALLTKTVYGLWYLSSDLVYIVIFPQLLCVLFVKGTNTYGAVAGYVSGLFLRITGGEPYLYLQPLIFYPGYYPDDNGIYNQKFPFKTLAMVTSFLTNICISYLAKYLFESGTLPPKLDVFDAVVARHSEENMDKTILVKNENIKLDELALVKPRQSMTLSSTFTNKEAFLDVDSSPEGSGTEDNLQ
ANO1 activ: mouse TMEM16A channel activation, primary screen. Q8BHY3. HEK293 TMEM16A/YFP-H148Q/I152L, iodide quench fluorescence; active compounds read low. B-score at 10 µM. 340,000 compounds, 0.3% hits. AID 623877;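 active means fluorescence-ratio B-score plate-corrected deviation score at least 3 library SD below zero, with starting fluorescence score within 5 deviations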;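 further: channel opened by trigger with iodide after compound preincubation; score built on the fluorescence ratio of max minus min over baseline; more negative score means more quench and so TMEM16A activation or potentiation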
CHT block: inhibits the human high affinity choline transporter | Q9GZV3 | CHT-expressing cells, membrane potential dye, choline response; active compounds read low | B-score at 10 µM | 310,000 compounds, 0.86% hits | AID 488975;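 active means B-score over 3 SD under the library average, and starting fluorescence ratio not unusually high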;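 further: choline stimulus applied at its EC90 after an EC20 pre-addition; B-score computed on integrated fluorescence ratio after choline addition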
IDE inh: inhibitors of human insulin-degrading enzyme in cells; HEK cells, FAbetaB cleavage, fluorescence polarization; inhibition, % at 5.59 µM; 320,000 compounds, 0.41% hits; AID 434962;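 active means percent inhibition above the average of all tested compounds plus 3 SD, set per screening campaign, cut at about 16% in these data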;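 further: IDE supplied by intact live HEK cells; FP after avidin binding of uncleaved biotin substrate so inhibition keeps polarization high; 0% = DMSO wells and 100% = 60 µM reference IDE inhibitor Ii1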
ANO1 block: mouse TMEM16A channel inhibition, primary screen | HEK293 TMEM16A/YFP iodide influx fluorescence, ionomycin | normalized B-score (activity score, 25-100; higher = stronger inhibition) at 10 µM | 310,000 compounds, 1.2% hits | AID 588511;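 active means ratio plate-corrected score three or more library SD toward inhibition, starting fluorescence score within five deviations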;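 further: score derived from kinetic fluorescence span divided by baseline fluorescence per well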
* hit, by the source's call; i = inactive; . = no result shown.

SMILES	IDE cell activ	CHT PAM	ANO1 activ	CHT block	IDE inh	ANO1 block
C#CCOCCOCCOCCNc1nc(N2CCN(C(=O)CCCCCCCCCCNC(=O)Cn3cc(CCCCCN)nn3)CC2)nc(N2CCN(C(=O)CCCCCCCCCCNC(=O)[C@@H]([C@H](C)O)n3cc(C)nn3)CC2)n1	25*	i	i	i	-3	i
COc1ccc(NS(=O)(=O)c2cccc(NC(=O)NC3CCCCC3)c2)cc1	-2	i	i	i	-3	25*
CC(=O)C[C@@H](O)CC(=O)[C@@H]1OC(=O)CCCCCCCCc2ccccc21	4	.	i	.	3	.
N#C/C(=C\c1cccs1)Sc1nc2ccccc2s1	1	i	-20*	i	1	i
O=C(Nc1ccc(-n2cc(Br)cn2)cc1)c1ccncc1	0	i	i	i	2	i
COc1ccc(C2C=C(c3ccc(C)cc3)Nc3ncnn32)cc1 (configuration not stated)	-3	.	i	.	.	.
Cn1c(O)c(C=Nc2ccc(N3CCOCC3)cc2)c(=O)n(C)c1=S	2	.	-4.8*	.	.	.
Cc1noc(C)c1C(=O)Nc1cccc2ncccc12	4	i	i	i	-2	i
[O-][N+]1=c2ccc(Nc3ccccc3)cc2=NC12CCCCC2	-1	i	i	i	6	i
Cc1ccnc(NC(=O)c2cccc(NC(=O)CC3SC(N4CCCCC4)=NC3=O)c2)c1 (configuration not stated)	3	.	-38*	.	6	.
O=C(Cc1ccc(S(=O)(=O)N2CCOCC2)s1)N1CCN(S(=O)(=O)c2cccc(Cl)c2)CC1	-2	i	i	i	6	i
O=C(Nc1cc(S(=O)(=O)N2CCOCC2)ccc1Cl)c1cc([N+](=O)[O-])ccc1Cl	5	.	i	.	1	.
COc1ccccc1-c1cc(C(=O)N/N=C/C=C/c2ccccc2[N+](=O)[O-])c2ccccc2n1	-7	i	.	i	1	i
CCCCCCCCCn1c2c(c(=N)c3c1CCC3)CCCC2	.	.	i	.	.	.
CC(=O)O[C@H]1C[C@@H]2CC[C@@H]3[C@H](CC[C@@]4(C)[C@H]3C[C@H]([N+]3(C)CCCCC3)[C@@H]4OC(C)=O)[C@@]2(C)C[C@@H]1[N+]1(C)CCCCC1	8	i	i	i	4	i
CN(C)c1ccc(C(=O)c2ccc(N(C)C)c3ccccc23)cc1	6	10*	i	i	-4	i
O=C1/C(=C\c2cccc([N+](=O)[O-])c2O)SC(=S)N1Cc1ccccc1	-6	i	i	-8.4*	0	100*
Cc1nn(C)c(C)c1-c1c(C#N)c(N)nc2c1CCCCCC2	1	i	-6.1*	i	0	i
N#C/C(=C\c1ccc[nH]1)Sc1nc2ccccc2s1	-2	i	i	i	9	i
O=[N+]([O-])c1ccccc1S(=O)(=O)NCCC1=CCCCC1	-3	i	i	i	-2	25*
CCOc1ccc(N(CC(=O)Nc2ccccc2C(=O)N2CCCC2)S(C)(=O)=O)cc1	1	i	i	i	3	i
CC(=O)Nc1ccc(-c2sc(Nc3cccc4ccccc34)n[n+]2-c2ccccc2)cc1	-9	i	-12*	i	13	i
Cc1sc(NC(=O)CN2CCOCC2)nc1-c1ccc2c(c1)CCN2S(=O)(=O)c1ccccc1	5	i	i	i	-6	25*
O=C(Nc1cccc(/C=C/c2ccccn2)c1)c1ccc(-n2cncn2)c([N+](=O)[O-])c1	-7	i	i	i	4	25*
O=C(CSc1ccc2nnc(CCNC(=O)c3ccc(F)cc3)n2n1)NCC1CCCO1 (configuration not stated)	7	i	i	i	-2	i
SMILES	IDE cell activ	CHT PAM	ANO1 activ	CHT block	IDE inh	ANO1 block
CCN(CC)CCNC(=O)c1ccc(NC(=O)c2ccc(S(=O)(=O)N3CCCCCC3)cc2)cc1	6	i	i	i	0	i
Cc1occc1-c1nnc(SCC(=O)NCc2cccs2)n1CC1CCCO1 (configuration not stated)	2	.	-9.5*	.	.	.
COc1ccc(S(=O)(=O)N(Cc2cccs2)C2CCCC2)cc1	3	i	i	i	5	100*
O=C(CSc1nnc(Cn2nnc3ccccc32)o1)N(Cc1ccc(F)cc1)c1ccccc1	0	i	i	i	-2	25*
O=C(O)c1cnn(-c2nc(-c3ccc(F)cc3)cs2)c1C(F)(F)F	-2	i	i	i	-2	i
Cc1ccc(Nc2nc(C(=O)N3CCC(C(=O)N4CCN(C)CC4)CC3)cs2)cc1	6	i	i	i	4	i
Cc1ccccc1C(=O)N1CCC(C(=O)Nc2nc3ccc(F)cc3s2)CC1	2	i	i	i	5	25*
CCN1CCCC1CNC(=O)C1CCN(Cc2nc(-c3cccc(Br)c3)oc2C)CC1 (configuration not stated)	4	8.3*	i	i	-1	i
COc1cc(NC(=O)COC(=O)CO/N=C(\C)c2ccc3c(c2)OCO3)cc(OC)c1OC	4	i	i	i	8	i
Cc1cc(Cl)c(S(=O)(=O)N2CCN(c3ccc(F)cc3)CC2)cc1OCC(=O)NC1CCCCC1	7	i	i	i	7	25*
O=C1N[C@@H](Cc2c[nH]c3ccccc23)C(=O)N[C@H]1Cc1ccccc1	-4	.	.	.	.	.
Cc1cccc(OCC(=O)N(Cc2nnc(-c3ccccc3Cl)o2)C2CC2)c1	4	.	-29*	.	-2	.
CC(CCc1ccccc1)NC(=O)COC(=O)c1cc(NS(=O)(=O)c2ccc(Cl)c([N+](=O)[O-])c2)ccc1O (configuration not stated)	1	i	i	i	-1	100*
O=C1[C@H]2[C@@H](c3ccc(F)cc3)N3C(=O)N(c4cccc(Br)c4)C(=O)[C@@]3(Cc3ccccc3)[C@H]2C(=O)N1C1CCCCC1	3	i	i	i	1	i
COc1ccccc1Cc1nnc(NC(=O)C2CCN(C(=O)c3ccco3)CC2)s1	2	i	i	i	4	i
COc1ccc(/C=C2/SC(=S)N(NS(=O)(=O)c3ccc(C)cc3)C2=O)cc1	0	i	i	-5.6*	0	i
CC(C)CCNC(=O)CCCOc1ccccc1	-2	i	-4.6*	i	0	i

Screening data deposited in PubChem BioAssay by several laboratories.
